The values below come from PubChem BioAssay (Tox21).

Structures are written as SMILES. Inconclusive results are not listed. A call without a number means that no potency is given here. Values without a mark were called inactive. Activity calls are given as the source filed them. Calls come from the whole dose curve; as a rule, active = well fitted activation curve with a large enough effect in the repeat runs; inconclusive = weak or mixed curves; inactive = no such curve, though single readings can be large or run the other way.
Potency is the fitted concentration of half-maximal effect.

The target in this assay is Nuclear receptor subfamily 1 group I member 2 (Homo sapiens) (UniProt O75469). Put plainly: Human pregnane X receptor (PXR) small molecule agonists, qHTS assay (AID 1346982). Note: nearly all actives have a fitted effect of over 35% in size. The note with it: PXR-Luc HepG2, CYP3A4 luciferase reporter, 24 h; series mostly up to 92.4 µM. From the text: National Center for Advancing Translational Sciences [NCATS]
Nuclear receptor subfamily 1 group I member 2 (Homo sapiens), sequence (O75469 whole entry, looked up): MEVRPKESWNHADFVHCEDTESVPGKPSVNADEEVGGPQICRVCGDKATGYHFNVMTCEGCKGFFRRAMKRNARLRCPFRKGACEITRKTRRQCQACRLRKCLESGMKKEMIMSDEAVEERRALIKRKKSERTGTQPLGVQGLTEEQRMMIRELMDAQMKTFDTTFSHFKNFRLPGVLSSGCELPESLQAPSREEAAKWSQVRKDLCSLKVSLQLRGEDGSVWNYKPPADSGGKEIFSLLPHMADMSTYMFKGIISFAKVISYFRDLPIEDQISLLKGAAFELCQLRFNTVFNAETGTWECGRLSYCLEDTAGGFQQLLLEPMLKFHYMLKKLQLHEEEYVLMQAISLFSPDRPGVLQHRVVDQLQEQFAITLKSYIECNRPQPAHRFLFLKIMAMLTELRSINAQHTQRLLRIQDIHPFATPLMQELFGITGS
NIH Chemical Genomics Center [NCGC]
U.S. Environmental Protection Agency [EPA]
National Institutes of Environmental Health Sciences [NIEHS]
National Toxicology Program [NTP]
The human pregnane X receptor (hPXR) regulates the expression of several drug metabolizing enzymes and induction of these proteins is a major mechanism for developing drug resistance in cancer. One such key enzyme catalyzing the drug metabolism is cytochrome P450 3A4 (CYP3A4). Changes in CYP3A4 expression affect drug metabolism, thereby reducing the therapeutic efficacy and altering toxicological response to a drug and which finally causes adverse drug interaction. To screen Tox21 libraries for compounds that activate hPXR-mediated CYP3A4 gene expression, PXR-Luc HepG2 cells were used.
PXR-Luc HepG2 cells were dispensed at 2,000 per well in 5uL of assay medium containing 5% charcoal-stripped FBS into white solid bottom 1536-well plates (Corning Life Sciences, Corning, NY) using a Multidrop Combi (Thermo Scientific, Waltham, MA) dispenser. The assay plates were incubated at 37 C and 5% CO2 for 5hr, and then 23nL of compounds dissolved in DMSO and positive control were transferred using a Pintool station (Wako, San Diego, CA). The assay plates were incubated at 37C and 5% CO2 for 24hr. For luciferase read, 4uL of ONE-Glo reagent (Promega Corporation, Madison, WI) was added to each well of the assay plates using Flying Reagent Dispenser (FRD, Aurora Discovery, San Diego, CA) and incubated the assay plates at room temperature for 30min. The luminescence signal was quantified using a ViewLux plate reader (Perkin Elmer, Shelton, CT).
For orientation: Quantitative high-throughput screening tests each substance at several concentrations.
Turning to `C[Si](C)(C)Cl`, the Potency result is “inactive”. Consider `O=C(O)CC(=O)O`, for which the Potency result is “inactive”. Same read-out and setting: as for `Cc1ccc(CCn2c3c(c4cc(Cl)ccc42)CN(C)CC3)cn1`, the figure is 33.5 µM (active). As for `O=C(Oc1ccccc1)c1cccc(C(=O)Oc2ccccc2)c1`, the Potency was 0.456 µM (active).

As for `CCCCCCOc1ccc(O)cc1`, the Potency is 48.6 µM (active). `Brc1ccccn1`: the Potency entry was “inactive”. As for `O=C=NCc1cccc(CN=C=O)c1`, the activation is 2.53% [at 19 µM].

As to `S=C(SSSSSSC(=S)N1CCCCC1)N1CCCCC1`, the activation is 19.2% [at 19 µM]. As for `C=C(c1ccc(C(=O)O)cc1)c1cc2c(cc1C)C(C)(C)CCC2(C)C`, the Potency entry is “inactive”. With `CCCCCCCCCC(=O)N(C)C`, the Potency is 62.1 µM (active).

On to `CC(=O)c1ccccc1N`, for which the Potency result is “inactive”. On to `CN(C)c1ccc(N=NS(=O)(=O)O)cc1`, for which the Potency is 21.7 µM (active).

On to `CCCOc1sc(C(=O)N2CCC(c3cc(CN)ccc3F)CC2)c(C)c1Br`, for which the Potency result is “inactive”. `CCCCCCS`: the Potency entry was “inactive”. Regarding `COC(=O)[C@]1(C)CCC[C@@]2(C)[C@H]1CC=C1C=C(C(C)C)CC[C@@H]12`, the Potency was 17.2 µM (active). `CCC(=O)OCCc1ccccc1`: the Potency result is “inactive”. For `COc1cc(C=C2CCC/C(=C\c3ccc(O)c(OC)c3)C2=O)ccc1O`, the Potency entry was “inactive”.

As to `Cc1cc(C)c(C=O)c(C)c1`, the Potency was 43.3 µM (active). `Cc1cnccn1`: the Potency result was “inactive”.

Regarding `O=C1OC(OC(=O)c2cccnc2Nc2cccc(C(F)(F)F)c2)c2ccccc21` (stereo not given), the Potency entry is “inactive”. For `CCc1cccc(CC)c1NC(=O)C(=O)O`, the Potency result is “inactive”. As to `CN(Cc1cc(Br)cc(Br)c1N)C1CCCCC1`, the Potency was 13.3 µM (active). `c1cc[nH]c1`: the Potency entry was “inactive”. Same read-out and setting: for `CO[Si](CCC1CCC2OC2C1)(OC)OC` (stereo not given) the value was “inactive”.

Take `Cc1c(C)n(Cc2ccccc2)c2ccc(C(=O)OCCN(C)C)cc12`: the Potency was 7.5 µM (active). On to `COc1cccc(O)c1`, for which the Potency entry is “inactive”.

Consider `CN(C)c1ccc(N=Nc2ccccc2C(=O)O)cc1`, for which the Potency is 21.7 µM (active). For the compound `CCC(C)c1ccccc1` (stereo not given), the Potency result is “inactive”. Turning to `OCCCCl`, the Potency result is “inactive”. Still for that read-out and setting: as for `CCCCCCCOC(=O)c1ccc(O)cc1`, the figure is 61.1 µM (active); as for `CCOC(OCC)C(=O)c1ccccc1`, “inactive”. As to `CCOC(/C=C(\C)CCC=C(C)C)OCC`, the Potency result was “inactive”. As to `NC(=O)C(=O)N/N=C/c1ccc([N+](=O)[O-])o1`, the Potency entry is “inactive”. Consider `CCCCCCCC(OC)OC`, for which the Potency entry was “inactive”. For the compound `Cc1c(C(=O)O)cccc1[N+](=O)[O-]`, the Potency result is “inactive”. As to `NC(=O)c1ccccc1N`, the Potency entry is “inactive”.

With `CCC(C)C(=O)OC` (stereo not given), the Potency entry is “inactive”. The same measure, in the same setting: as for `CN(C)CCN1CCOCC1`, the entry is “inactive”; as for `COc1ccc(C#N)cc1`, “inactive”. With `CCC(C)(C)c1cc(O)c(C(C)(C)CC)cc1O`, the Potency was 30.6 µM (active).
